Source: PubChem (several laboratories)
APOBEC3A inh: APOBEC3A ssDNA deaminase inhibitors, primary screen, selectivity assay for APOBEC3G inhibitor project, biochemical, FAM/TAMRA oligo cleavage fluorescence; inhibition, % at 20 µM; AID 493011, 2011; actives 0.41% (n = 330,000); DNA dC->dU-editing enzyme APOBEC-3A (Homo sapiens), P31941; recombinant A3A, FAM/TAMRA ssDNA deamination fluorescence;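 active means at least 40% inhibition at 20 µM here, with at most 30% in a related deaminase screen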;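 further: plate controls were A3A with DMSO for no effect and wells lacking A3A enzyme for full effect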
Target sequence (P31941 whole entry, looked up): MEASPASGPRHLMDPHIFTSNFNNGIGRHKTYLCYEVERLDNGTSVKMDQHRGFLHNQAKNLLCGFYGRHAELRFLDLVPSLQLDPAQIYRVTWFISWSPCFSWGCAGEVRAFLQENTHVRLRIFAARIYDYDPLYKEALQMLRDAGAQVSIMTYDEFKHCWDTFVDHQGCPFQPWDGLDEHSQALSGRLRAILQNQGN
ALR inh: inhibitors of human ALR sulfhydryl oxidase, primary screen, biochemical, H2O2 detection, HRP-luminol luminescence, single point; purified ALR, DTT oxidation; inhibition, % (concentration not given with the values); actives 3.8% (n = 290,000);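 active means mean replicate inhibition above about 79%, with every replicate also reaching it, limit read from the data; inconclusive means only one of the two criteria met; inactive means mean below limit and not every replicate reaching it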
M18AAP inhibitor: PfM18AAP inhibitors, malaria aminopeptidase, primary screen, biochemical, QFRET, recombinant enzyme; H-Glu-NHMec fluorogenic cleavage; inhibition, % at 7.35 µM; actives 1.2% (n = 290,000); AID 1822, 2009;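 active means inhibition above the campaign mean inhibition over all tested compounds plus 3 SD, cut at about 28% in these data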;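 further: 0% = plate median of test compound wells and 100% = 2 mM ZnCl2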
CendR NRP1 mod: modulators of CendR peptide binding to NRP-1, primary screen, biochemical, fluorescence polarization, uHTS. Neuropilin-1 (Homo sapiens), O14786. FAM-RPARPAR peptide binding to NRP-1. inhibition, % at 25 µM. actives 0.85% (n = 360,000);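 active means inhibition or corrected inhibition above about 18%, plus a signal ratio from 0.5 to 1.5, limit read from the data, passing the limit was not always enough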
CR mimetic SO: reduction of superoxide in aged yeast, primary screen, HTS | S. cerevisiae aged cells, superoxide DHE fluorescence; hits give low values | superoxide response (% of plate mean), % at 10 µM | actives 0.18% (n = 330,000);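 active means superoxide response under a set limit, about three screen SD below normal, cut at about 65% in these data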;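 further: yeast aged for seven days with compound at 30 °C before DHE staining; 100% = average MFI of all compound-treated wells on the plate with controls excluded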
APOBEC3G inh: APOBEC3G DNA deaminase inhibitors, primary screen, biochemical, fluorescence, single-stranded DNA substrate, uHTS | DNA dC->dU-editing enzyme APOBEC-3G (Homo sapiens), Q9HC16 | recombinant A3G, ssDNA deamination FAM/TAMRA fluorescence | inhibition, % at 20 µM | actives 0.28% (n = 330,000);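 active means inhibition of at least 40% at 20 µM, with no more than 30% in the related APOBEC3A deaminase screen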;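 further: plate controls were DMSO wells with A3G for no effect and wells lacking A3G enzyme for full effect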
Target sequence (Q9HC16 whole entry, looked up): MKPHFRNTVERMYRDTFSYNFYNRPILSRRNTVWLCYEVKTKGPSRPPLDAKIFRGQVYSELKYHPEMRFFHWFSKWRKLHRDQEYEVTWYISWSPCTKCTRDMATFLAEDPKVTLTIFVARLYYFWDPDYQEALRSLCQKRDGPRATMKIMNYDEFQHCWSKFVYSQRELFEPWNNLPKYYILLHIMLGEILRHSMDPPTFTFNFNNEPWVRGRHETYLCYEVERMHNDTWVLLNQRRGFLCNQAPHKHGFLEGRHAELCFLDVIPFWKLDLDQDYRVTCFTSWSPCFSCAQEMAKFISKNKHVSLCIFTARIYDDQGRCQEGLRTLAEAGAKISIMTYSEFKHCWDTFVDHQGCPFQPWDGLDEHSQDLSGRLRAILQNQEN
An asterisk follows results filed as active; ? = inconclusive; · = not tested or not shown. An excerpt weighted towards active compounds, which were near 5.2% of everything screened.

SMILES	APOBEC3A inh	ALR inh	M18AAP inhibitor	CendR NRP1 mod	CR mimetic SO	APOBEC3G inh
O=C(COC(=O)c1cccs1)Nc1cc(S(=O)(=O)N2CCOCC2)ccc1Cl	2	·	-9	2	89	-14
CC(C)(C)[C@@H]1COC(=O)[C@@H](NC(=O)OCC2c3ccccc3-c3ccccc32)C/C=C\C[C@@H](CC(=O)NCCO)C(=O)N1	-3	-3	·	-8	93	-7
CCOc1ccc(CC(=O)C2C(=O)CC(C)(C)CC2=O)cc1OCC	-5	-6	1	-1	89	-8
COc1ccccc1C(=O)NC(CCSC)C(=O)NNC(=O)c1ccc(F)cc1 (stereo not given)	-2	1	-6	-5	85	11
Cc1ccc(NC2=C(NCCO)C(=O)c3ccccc3C2=O)cc1	-6	100*	-3	8	141	-10
CC(C)(C)c1ccc(-c2ncccc2O)cc1	-3	?	0	4	103	-4
Cc1cc(S(=O)(=O)Nc2ccccc2C)ccc1F	1	4	-7	-8	97	-1
Fc1ccc(C(c2nnnn2C2CCCC2)N2CCc3ccccc32)cc1 (stereo not given)	-2	91*	8	-7	86	-9
N#C/C(=C/c1cccc([N+](=O)[O-])c1)C(=O)Nc1ccccc1O	3	96*	5	4	88	0
CC(C)[C@@H]1Cc2[nH][nH]c(=O)c2[C@H](CCc2ccccc2)O1	·	·	·	0	·	·
COc1cccc(NC(=O)CN2CCN(c3ccc(F)cc3)CC2)c1	-3	97*	-3	4	162	-7
COC(=O)c1nnn(CC(=O)NC(=O)Nc2ccccc2F)c1C(=O)OC	2	-2	-7	3	97	-5
CC(=O)c1cccc(NC(=O)C(C)OC(=O)c2ccc(Br)o2)c1 (stereo not given)	-2	-7	·	-9	92	-3
CC1CCCN(C(=O)c2cccc(S(=O)(=O)Nc3cc(C(F)(F)F)ccc3Cl)c2)C1 (stereo not given)	·	53	0	7	108	·
COc1ccc(N2CCN(C(=O)CCc3ccccc3)CC2)cc1	-1	97*	-1	8	113	-8
CC(=O)c1cccc(N2C(=NC(=O)C3CC3)SC3CS(=O)(=O)CC32)c1 (stereo not given)	-1	1	-3	2	84	-3
COc1ccc(S(=O)(=O)N2CCOCC2)cc1NC(=O)COC(=O)C1COc2ccccc2O1 (stereo not given)	-2	-28	-5	28*	113	-3
COc1ccc(Nc2nc(Nc3ccc(OC)cc3)nc(-n3[nH]c(=O)c(C)c3C)n2)cc1	-5	84*	1	1	106	-9
Cc1oc(-c2ccc(Cl)cc2)nc1CS(=O)CC(=O)NCc1ccccn1 (stereo not given)	-2	99*	-1	-5	78	-1
CN1CCN(c2ccc(NC(=O)c3ccc(Cl)cc3)cn2)CC1	-4	94*	2	5	103	-1
Cc1cc(=S)cc(C)n1CCCO	6	0	-23	32*	98	10
O=C1NCCC/C1=N\Nc1ccc(Br)cc1	-5	99*	14	-4	99	-8
O=C(O)Cn1cc(/C=C2/NC(=O)N(c3ccc(Cl)cc3)C2=O)c2ccccc21	-3	92*	5	-11	97	-11
CC(NC(=O)c1ccccc1)C(=O)N/N=C/c1ccc(O)cc1 (stereo not given)	1	99*	7	6	109	-1
Fc1ccc(N/N=C(/c2ccccc2)c2ccccn2)cc1	1	99*	3	-3	98	-7
SMILES	APOBEC3A inh	ALR inh	M18AAP inhibitor	CendR NRP1 mod	CR mimetic SO	APOBEC3G inh
O=C(O)c1cc(O)c2c(c1)C(=O)c1cccc(O)c1C2=O	21	-37	28*	-1	177	6
CCOC(=O)N1CCC(NC(=O)CSCc2nc(-c3ccc(C)cc3)oc2C)CC1	-6	58	-15	15	106	-5
c1ccc(CCSc2ncnc3nc[nH]c23)cc1	2	-16	0	-5	89	-2
COCc1[nH]nc2c1C(c1cccc(OC)c1)C(C#N)=C(N)O2 (stereo not given)	7	·	-6	6	93	6
COC(=O)C1(Cc2cc(-c3cccc(Br)c3)no2)CCN(C(=O)OC(C)(C)C)CC1	1	-19	3	-4	87	14
CCOC(=O)N1CCC(NC(=O)CSCc2nc(-c3ccc(OC)c(OC)c3)oc2C)CC1	0	98*	-2	-1	100	-3
CC1(C)CC(=O)C(C=NCCN2CCN(C3CC(=O)N(c4ccc(Br)cc4)C3=O)CC2)=C(O)C1 (stereo not given)	-2	2	-15	9	104	-7
CCc1nnc(NC(=O)c2ccc(S(=O)(=O)N3CCN(Cc4ccccc4)CC3)cc2)s1	-5	-5	2	11	91	-8
COc1ccc(NC(=O)Nc2ccc(Br)cn2)cc1OC	2	·	-2	47*	95	1
Cc1ccc(Cl)c(NC(=O)CSc2cccc[n+]2[O-])c1Cl	-2	·	·	28*	120	0
O=C1CC(Nc2ccc(N3CCOCC3)cc2)C(=O)N1C1CCCCC1 (stereo not given)	0	99*	14	-12	103	0
FC(F)Oc1ccc(NC(=S)NC2CCCCCCC2)cc1	1	4	2	6	104	-2
Cc1cc(C)c(NC(=O)c2cc(C(=O)O)ccc2C(=O)O)c([N+](=O)[O-])c1	-4	·	-2	5	106	-9
CC1(C(=O)CSc2nc3ccccc3s2)CCC(=O)O1 (stereo not given)	-5	99*	5	-17	106	6
O=C(c1ccccc1)c1cccn1CC(=O)N1CCN(C2CCCCC2)CC1	-1	-10	4	-89	92	0
Cc1onc(-c2c(Cl)cccc2Cl)c1C(=O)NC1CCCCC1	-4	-11	-1	15	95	-9
CCc1ccccc1NC(=O)CCC(=O)c1cccs1	-1	-1	-7	0	99	-4
Cc1ccc2nc3c(c(Nc4ccc5c(c4)OCCO5)c2c1)CCC3	-3	98*	12	0	89	-3
CC(=O)c1c(CC(=O)O)[nH]n(-c2nc3ccccc3s2)c1=O	15	97*	-2	-23	90	5
COC(=O)c1ccc(N2NC(=O)/C(=C/c3cc(OC)c(OC)c(OC)c3)C2=O)cc1	-4	·	6	-2	99	-6
FC(F)(F)C1=Nc2cccc3cccc(c23)N1	98	·	·	38*	·	84
